The record followed here is PubChem BioAssay (EPA / NIEHS).

SMILES strings stand for the structures. Records with an inconclusive call do not appear. Calls of active or inactive are those of the source. Rule for the calls: active = hit-call score of the fitted dose curve at least 0.9, where 1 is the maximum; inconclusive = response in the unintended direction; inactive = score below 0.9.

The first assay addresses Thyroid hormone receptor alpha (Rattus norvegicus) + Thyroid hormone receptor beta (Rattus norvegicus) (UniProt P18113+P63059). As to the kind of experiment: TOX21_TR_LUC_GH3_Antagonist_Followup: Tox21 GH3 Thyroid Hormone Receptor Antagonism Luciferase Follow-Up Assay (AID 2283942). The essentials: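 Luminescence read-out (ONE-Glo, 30 min at room temperature) in GH3 reporter cells challenged with 1.0 nM T3 final. Compounds ran at 92 uM to 5nM over 15 concentrations for 24 h; DMSO served as negative control and baseline.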
On to `Nc1ccn([C@@H]2O[C@H](CO)[C@@H](O)C2O)c(=O)n1` (some centres undefined), for which the outcome was inactive.
On the same count and under the same terms, the value for `O=c1cc(-c2ccccc2)oc2ccc3ccccc3c12` was “inactive”.
For orientation: AC50 means the midpoint of the concentration-response curve, whichever way the signal moves. For the compound `COc1ccccc1NC(=O)c1cc2ccccc2cc1O`, the half-maximal activity concentration (AC50) was 27.2 µM (active).
On the same count and under the same terms, for `Nc1cc(Cl)c(-c2cc(Cl)c(N)cc2Cl)cc1Cl` the value was 58.1 µM (active).
On to `Clc1ccc(Nc2nnc(Cc3ccncc3)c3ccccc23)cc1`, for which the outcome was inactive.

The target of the next assay is THRA (gene 7067) (UniProt P10827). Kind of assay: TOX21_TRA_COA_Antagonist_Followup_ratio: Tox21 Thyroid Hormone Receptor alpha Antagonism through Coactivator Recruitment Follow-Up Assay, Ratio (AID 2283953). An excerpt: TOX21_TRa_COA_Antagonist_Followup is a secondary assay for specificity for the TOX21_TR_GH3_LUC_Agonist assay. The LanthaScreen TR-FRET TR coactivator assay kits were used to determine TR activity in a cell-free functional assay. A time-resolved fluorescence resonance energy transfer (TR-FRET) signal was indicative of coactivator (SRC-2) recruitment.TOX21_TRA_COA_Antagonist_Followup_ratio is assay component calculated in the TOX21_TRA_COA_Antagonist_Followup assay. The TR-FRET ratio of acceptor emission (ch2) to donor emission (ch1) is indicative of the resonance energy transfer to the fluorescein tag on the coactivator peptide following recruitment to the receptor.Data from the assay component TOX21_TRA_COA_Antagonist_Followup_ratio was analyzed into 1 assay endpoint. This assay endpoint, TOX21_TRA_COA_Antagonist_Followup_ratio, was analyzed in the positive analysis fitting direction relative to DMSO as the negative control and baseline of activity. Using a type of inducible reporter, loss-of-signal activity can be used to understand changes in the reporter gene as they relate to the gene THRA. Furthermore, this assay endpoint can be referred to as a primary readout, because this assay has produced multiple assay endpoints and this ratio serves a reporter gene function to understand target activity. To generalize the intended target to other relatable targets, this assay endpoint is annotated to the nuclear receptor intended target family, where the subfamily is non-steroidal.
THRA (gene 7067), sequence (P10827 whole entry, looked up): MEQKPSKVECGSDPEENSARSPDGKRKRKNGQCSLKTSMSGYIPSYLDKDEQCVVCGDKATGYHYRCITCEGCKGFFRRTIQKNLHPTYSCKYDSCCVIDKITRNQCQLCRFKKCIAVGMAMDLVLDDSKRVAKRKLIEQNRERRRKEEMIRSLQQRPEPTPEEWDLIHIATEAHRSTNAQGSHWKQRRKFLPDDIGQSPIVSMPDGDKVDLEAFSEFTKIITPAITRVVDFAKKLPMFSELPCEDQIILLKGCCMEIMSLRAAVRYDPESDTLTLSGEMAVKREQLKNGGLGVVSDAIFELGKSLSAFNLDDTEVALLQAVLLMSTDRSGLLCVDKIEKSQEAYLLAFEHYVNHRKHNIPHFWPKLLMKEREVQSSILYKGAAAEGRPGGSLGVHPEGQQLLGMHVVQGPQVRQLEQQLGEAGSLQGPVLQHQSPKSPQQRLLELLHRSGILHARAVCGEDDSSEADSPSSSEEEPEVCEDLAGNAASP
Cell Media Required: Growth (90% DMEM/F-12, 10% Fetal Bovine Calf Serum, 100U/ml Penicillin, 100 ug/ml Streptomycin), Assay (10ng/mL sodium selenite, 10 ug/mL humanapo-transferrin, 10 uM ethanolamine, 10 ug/mL insulin, 500 ug/mL bovine serum albumin (BSA))Assay Protocol: 4 uL mixture of the receptor LBDs expressed as glutathione S-transferase (GST) fusion proteins (2.5 nM for TRa and 5.0 nM for TRb) and BSA (0.10%; Sigma-Aldrich) were incubated with 23 nL of control or test compound. A time-resolved fluorescence resonance energy transfer(TR-FRET) signal was indicative of coactivator recruitment using a 2 uL mixture of fluoresce in-labeled SRC-2 peptide (200 nM) and terbium-labeled anti-GST antibody (2nM), which transferred resonance energy to the fluorescein tag on the coactivator peptide following recruitment to the receptor. Fluorescence emission ratios (520:495 nm) were collected by an Envision plate reader (excitation at 340 nm and emissions at 495 and 520 nm), and the measured values were normalized to 0% activity using DMSO-only wells and 100 activity using T3 control wells.
`Nc1ccn([C@@H]2O[C@H](CO)[C@@H](O)C2O)c(=O)n1` (some centres undefined): the result was inactive.
On the same count and under the same terms, for `O=c1cc(-c2ccccc2)oc2ccc3ccccc3c12` the value was “inactive”; for `Nc1cc(Cl)c(-c2cc(Cl)c(N)cc2Cl)cc1Cl`, “inactive”.
On the same count and under the same terms, for `Clc1ccc(Nc2nnc(Cc3ccncc3)c3ccccc23)cc1` the value was “inactive”.
Same read-out and setting: for `CC(C)c1c(C(=O)Nc2ccccc2)c(-c2ccccc2)c(-c2ccc(F)cc2)n1CC[C@@H](O)C[C@@H](O)CC(=O)O` the value was “inactive”.

The next assay deals with THRB (gene 7068) (UniProt P10828). As to the kind of experiment: TOX21_TRB_BLA_Antagonist_Followup_ratio: Tox21 Thyroid Hormone Receptor beta Antagonism Beta-lactamase (BLA) Follow-Up Assay, Ratio (AID 2283958). An outline of the steps: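 Read-out: blue/green (460:530 nm) ratio of cleaved to uncleaved CCF4-AM after 2 h at room temperature, fitted against DMSO baseline. HEK293T UAS-bla cells carrying GAL4-human TRβ LBD were exposed 18 h, 37C/5% CO2.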
THRB (gene 7068), sequence (P10828 whole entry, looked up, the tested form may be a part): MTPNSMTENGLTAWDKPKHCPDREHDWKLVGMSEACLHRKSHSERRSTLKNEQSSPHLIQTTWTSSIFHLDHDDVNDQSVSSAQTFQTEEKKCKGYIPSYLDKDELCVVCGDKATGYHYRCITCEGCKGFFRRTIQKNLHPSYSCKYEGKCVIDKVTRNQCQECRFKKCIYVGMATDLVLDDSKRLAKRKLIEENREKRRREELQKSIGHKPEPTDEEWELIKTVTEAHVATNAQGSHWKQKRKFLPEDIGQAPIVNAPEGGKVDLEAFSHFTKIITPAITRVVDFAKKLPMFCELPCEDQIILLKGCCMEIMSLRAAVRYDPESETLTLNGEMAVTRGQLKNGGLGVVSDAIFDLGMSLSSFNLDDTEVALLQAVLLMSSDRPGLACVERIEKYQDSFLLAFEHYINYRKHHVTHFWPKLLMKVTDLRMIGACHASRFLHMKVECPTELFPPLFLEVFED
Turning to `Nc1ccn([C@@H]2O[C@H](CO)[C@@H](O)C2O)c(=O)n1` (some centres undefined), the result was inactive.
In the case of `COc1ccccc1NC(=O)c1cc2ccccc2cc1O`, the AC50 was 38.3 µM (active).
Same read-out and setting: for `Nc1cc(Cl)c(-c2cc(Cl)c(N)cc2Cl)cc1Cl` the value was 6.14 µM (active).
In the case of `Clc1ccc(Nc2nnc(Cc3ccncc3)c3ccccc23)cc1`, the outcome was inactive.
Same read-out and setting: the value for `CC(C)c1c(C(=O)Nc2ccccc2)c(-c2ccccc2)c(-c2ccc(F)cc2)n1CC[C@@H](O)C[C@@H](O)CC(=O)O` was “inactive”.

System in the next assay: not listed separately
As to the kind of experiment: TOX21_TRB_BLA_Antagonist_Followup_viability: Viability Assessment in the Tox21 Thyroid Hormone Receptor beta Antagonism Beta-lactamase (BLA) Follow-Up Assay (AID 2283961). An outline of the steps:
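HEK293T cells stably expressing GAL4-DBD/human TRβ-LBD with UAS-bla reporter, 3,000 cells/well in phenol red-free DMEM, 2% charcoal-stripped FBS. Compounds at 11 concentrations in triplicate, 18 h at 37C/5% CO2; viability by CellTiter-Glo luminescence after 30 min at room temperature.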
For the compound `Nc1ccn([C@@H]2O[C@H](CO)[C@@H](O)C2O)c(=O)n1` (some centres undefined), the call was inactive.
On the same count and under the same terms, for `O=c1cc(-c2ccccc2)oc2ccc3ccccc3c12` the value was “inactive”.
Regarding `COc1ccccc1NC(=O)c1cc2ccccc2cc1O`, the AC50 was 28.3 µM (active).
The same measure, in the same setting: for `Nc1cc(Cl)c(-c2cc(Cl)c(N)cc2Cl)cc1Cl` the value was 60.1 µM (active).
On to `CC(C)c1c(C(=O)Nc2ccccc2)c(-c2ccccc2)c(-c2ccc(F)cc2)n1CC[C@@H](O)C[C@@H](O)CC(=O)O`, for which the compound was called inactive.

A further assay addresses THRB (gene 7068) (UniProt P10828). Kind of assay: TOX21_TRB_COA_Antagonist_Followup_ratio: Tox21 Thyroid Hormone Receptor beta Antagonism through Coactivator Recruitment Follow-Up Assay, Ratio (AID 2283967). An outline of the steps:
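GST-TRb LBD 5.0 nM + 0.10% BSA, compound added; fluorescein-SRC-2 peptide 200 nM, Tb-anti-GST Ab 2 nM. TR-FRET, ex 340 / em 520:495 ratio. Norm: DMSO 0%, T3 100%.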
For `Nc1ccn([C@@H]2O[C@H](CO)[C@@H](O)C2O)c(=O)n1` (some centres undefined), the outcome was inactive.
In the case of `O=c1cc(-c2ccccc2)oc2ccc3ccccc3c12`, the result was inactive.
In the case of `Nc1cc(Cl)c(-c2cc(Cl)c(N)cc2Cl)cc1Cl`, the result was inactive.
On the same count and under the same terms, for `CC(C)c1c(C(=O)Nc2ccccc2)c(-c2ccccc2)c(-c2ccc(F)cc2)n1CC[C@@H](O)C[C@@H](O)CC(=O)O` the value was “inactive”.
